From PubChem
Fluorescein fluor – fluorescein region autofluorescence | Compound autofluorescence, 480/540 nm, fluorescein-equivalent; stronger effect = higher value | max fluorescein-equivalent concentration, M | actives 0.91% (n = 59,000); in the data active means max fluorescein-equivalent concentration above about 10 nM; inconclusive means between about 1.1 nM and that limit
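Fluorescein stocks ranging 3 mM down to 300 nM, plus DMSO blanks, were pinned alongside compounds to build a per-plate standard curve. Buffer: 100 mM Tris, pH 8.0. Incubation 15 min, room temperature; filters 480/540 nm.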
A647 autofl – compound fluoresces in the A647 spectral region. Compound fluorescence, A647 channel (570/671 nm), Tris buffer. max dye-equivalent concentration, M. 59,000 tested, under 10 active. AID 592;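 further: values scaled relative to a standard on each plate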
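Each compound's intrinsic fluorescence at 570 nm excitation and 671 nm emission is measured across its concentration series in 100 mM Tris, pH 8.0, after 15 min at room temperature, and reported relative to an A647 curve.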
Resorufin autofl – compounds fluorescent in resorufin spectral region | max dye-equivalent concentration, M | actives 0.04% (n = 59,000) | AID 588 | Compound fluorescence, resorufin region 547/598 nm, buffer; stronger effect = higher value
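Compounds in 100 mM Tris buffer, pH 8.0, incubated 15 min at room temperature, then read with 547 nm excitation and 598 nm emission filters. Fluorescence was converted to dye-equivalent concentration using an on-plate six-point resorufin standard curve.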
TexasRed autofl – compound fluoresces in the Texas Red spectral region; max dye-equivalent concentration, M; Compound fluorescence, Texas Red channel, 547/618 nm; stronger effect = higher value; actives 0.06% (n = 59,000); in the data active means max dye-equivalent concentration above about 10 nM; inconclusive means between about 1.1 nM and that limit
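Spectral interference profiling: each compound concentration's relative fluorescence, read with a 547 nm excitation and 618 nm emission filter pair, was normalized to a per-plate Texas Red standard curve.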
A488 autofl – compound fluoresces in the A488 spectral region. compound autofluorescence, A488 spectral region, dye equivalency; Compound Type: qHTS ECL - MLSMR. max dye equivalency, M. actives 0.1% (n = 59,000). AID 591
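Autofluorescence read at ex 480/em 540 nm after 15 min RT in 100 mM Tris pH 8.0; compound signal normalized to A488 standard series on each plate, reported as dye-equivalent concentration at each test concentration.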
Rhodamine autofl – rhodamine region autofluorescence; Rhodamine-region fluorescence, 547/598 nm, Tris buffer; stronger effect = higher value; max dye-equivalent concentration, M; actives 0.05% (n = 59,000); in the data active means max dye-equivalent concentration above about 11 nM; inconclusive means between about 1.1 nM and that limit
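qHTS spectral profiling of compounds without any target or enzyme present, in pH 8.0 Tris buffer; plates were read after a 15-minute room-temperature incubation using the rhodamine-region filter set.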
Starred values were filed as active, the others as inactive; i = inactive; ? = inconclusive; ! = not confirmed by another sample. Sampled rows, rich in hits. Any-hit rate of the full collection: about 0.95%. Unless noted, how the calls were made is not given here.

SMILES	Fluorescein fluor	A647 autofl	Resorufin autofl	TexasRed autofl	A488 autofl	Rhodamine autofl
COCCNC(=O)c1c(NC(=O)c2ccco2)n(Cc2ccccc2)c2nc3ccccc3nc12	1.08e-08M*	1.9e-09	i	i	i	i
C=CCn1c(O)c(C=Nc2ccc(N(CC)CC)cc2)c(=O)[nH]c1=O	1.41e-08M*	1e-09	i	i	i	i
CCN(CC)C(=O)N[C@H]1C=C2c3cccc4[nH]cc(c34)C[C@@H]2N(C)C1	4.97e-08M*	2.3e-09	i	?	?	i
CN(C)c1ccc(N=Cc2c(O)n(CCC3=CCCCC3)c(=O)[nH]c2=O)cc1	1.35e-08M*	1e-09	i	?	i	i
CC(C)[C@@]1(NC(=O)[C@@H]2C[C@H]3c4cccc5[nH]cc(c45)C[C@@H]3N(C)C2)O[C@]2(O)[C@H]3CCCN3C(=O)[C@H](Cc3ccccc3)N2C1=O	i	5.8e-09	i	?	i	i
CC(C)NC(=O)N1CCCC2(CCN(C(=O)Oc3ccccc3)CC2)C1	i	1.7e-09	i	i	i	i
CCN(CC)c1ccc(N=Cc2c(O)n(CCC3=CCCCC3)c(=O)[nH]c2=O)cc1	9.26e-08M*	3.5e-09	i	i	?	i
O=c1[nH]c(=O)n(CCC2=CCCCC2)c(O)c1C=NCCN1CCNCC1	i	1.71e-08	i	i	i	i
C=CCn1c(O)c(C=NCCN(C)C)c(=O)[nH]c1=O	?	1e-09	i	i	i	i
Nc1c(C(=O)NCCc2ccccc2)c2nc3ccccc3nc2n1CCN1CCOCC1	?	3.59e-08	i	i	i	i
CC(C)(C)OC(=O)c1c(N)n(Cc2ccco2)c2nc3ccccc3nc12	2.84e-08M*	1.05e-08	i	i	i	i
Nc1c(C(=O)NCCN2CCOCC2)c2nc3ccccc3nc2n1Cc1ccco1	1.87e-08M*	3.95e-08	i	i	i	i
CN1C(=O)C(Cc2c[nH]c3ccccc23)C(=O)N(C)C1=O	3.36e-08M*	3.73e-08	1.03e-08M*	?	?	1.38e-08M*
CC[C@H](CO)NC(=O)[C@@H]1C=C2c3cccc4c3c(cn4C)C[C@@H]2N(C)C1	1.5e-08M*	1.8e-09	i	i	i	i
c1cc(N2CCCC3(CCNCC3)C2)ccn1	i	1e-09	i	i	i	i
C[C@@]1(CO)[C@H](O)CC[C@@]2(C)[C@H]1CC[C@H]1C[C@@H]3C[C@@]12CC[C@]3(O)CO	?	4.81e-08	i	i	i	i
[N-]=[N+]=NCC(=O)c1c[nH]c(=O)[nH]c1=O	i	3.12e-08	i	i	i	i
COc1cc(C=C(C#N)C#N)cc(O)c1O	2.52e-08M*	3.75e-08	i	i	i	i
Cc1c2ccncc2c(C)c2c1[nH]c1ccccc12	1.06e-08M*!	3.7e-09	i	i	i	i
CCOC(=O)c1c(N)n(CCN2CCCCC2)c2nc3ccccc3nc12	i	1e-09	i	i	i	i
CC(C)C[C@H]1C(=O)N2CCC[C@@H]2[C@]2(O)O[C@](NC(=O)[C@H]3C=C4c5cccc6[nH]cc(c56)C[C@H]4N(C)C3)(C(C)C)C(=O)N12	1.34e-08M*	1e-09	i	i	i	i
C[C@H](Br)CN(C[C@H](C)Br)c1ccc2c(c1)Cc1ccccc1-2	i	4.56e-08	i	i	i	i
c1ccc2c(c1)[nH]c1cnccc12	?	3.74e-08	i	i	i	i
CN1CCN(c2ccc([N+](=O)[O-])c3[nH]o[n+](=O)c23)CC1	1.31e-07M*	4.71e-08	i	i	?	?
O=c1ccc2cc(O[C@H]3O[C@@H](CO)[C@@H](O)[C@@H](O)[C@@H]3O)c(O)cc2o1	i	4.2e-09	i	?	i	i
SMILES	Fluorescein fluor	A647 autofl	Resorufin autofl	TexasRed autofl	A488 autofl	Rhodamine autofl
CC(C)n1cc2c3c(cccc31)[C@@H]1C[C@H](C(=O)O[C@@H](C)[C@H](C)O)CN(C)[C@H]1C2	1.07e-08M*	1e-09	i	i	i	i
Cc1cccc(N2CCc3c2nc2ccccc2c3N)c1	?	1.1e-09	i	i	i	i
CC(C)C[C@H]1C(=O)N2CCC[C@@H]2[C@@]2(O)O[C@](NC(=O)[C@@H]3C=C4c5cccc6[nH]cc(c56)C[C@@H]4N(C)C3)(C(C)C)C(=O)N12	4.88e-08M*	1e-09	i	i	?	i
Cc1ccc(-n2c(O)c(C=Nc3ccccc3N)c(=O)[nH]c2=O)cc1C	?	3.18e-08	i	i	i	i
CC(=O)OCC1=C(C(=O)[O-])N2C(=O)[C@@H](NC(=O)CCC[C@@H](N)C(=O)[O-])[C@@H]2SC1.[Zn+2]	i	1e-09	i	i	i	i
COc1cc2ccccc2c2cc([N+](=O)[O-])oc12	3.99e-08M*	1e-09	i	i	?	i
O=c1[nH]c(=O)n(-c2ccc(F)cc2)c(O)c1C=Nc1ccccc1N1CCCC1	3.96e-08M*	1.45e-08	i	i	?	i
N=C(N)n1cc(/C=N\N=C(N)N)cn1	?	4.19e-08	i	i	i	i
CCN=C=NCCCN(C)C	?	5.66e-08	i	i	i	i
